# Assay results published in PubChem BioAssay (Tox21).
# “And” between values parts separate entries of the source, which are not always exact repeats. Equal entries are not always repeated. Results filed as inconclusive are left out. A call without a number means that no potency is given here. Some compounds were tested as several samples or in several runs, with calls that do not always agree. The source made the active and inactive calls. Unless noted, calls come from the whole dose curve; as a rule, active = well fitted curve in the direction sought with a large enough effect in the repeat runs; inconclusive = weak or mixed curves; inactive = no such curve, though single readings can be large; an effect the other way counts as inactive or inconclusive.
# How the values were obtained:
# [1] = target: Luciferin 4-monooxygenase (Photinus pyralis) (UniProt P08659); assay: qHTS assay to identify small molecule inhibitors of firefly luciferase (AID 1224835); note: nearly all actives have a fitted effect of over 25% in size; note: potency is the fitted concentration of half-maximal effect
# Luciferin 4-monooxygenase (Photinus pyralis), sequence (P08659 whole entry, looked up): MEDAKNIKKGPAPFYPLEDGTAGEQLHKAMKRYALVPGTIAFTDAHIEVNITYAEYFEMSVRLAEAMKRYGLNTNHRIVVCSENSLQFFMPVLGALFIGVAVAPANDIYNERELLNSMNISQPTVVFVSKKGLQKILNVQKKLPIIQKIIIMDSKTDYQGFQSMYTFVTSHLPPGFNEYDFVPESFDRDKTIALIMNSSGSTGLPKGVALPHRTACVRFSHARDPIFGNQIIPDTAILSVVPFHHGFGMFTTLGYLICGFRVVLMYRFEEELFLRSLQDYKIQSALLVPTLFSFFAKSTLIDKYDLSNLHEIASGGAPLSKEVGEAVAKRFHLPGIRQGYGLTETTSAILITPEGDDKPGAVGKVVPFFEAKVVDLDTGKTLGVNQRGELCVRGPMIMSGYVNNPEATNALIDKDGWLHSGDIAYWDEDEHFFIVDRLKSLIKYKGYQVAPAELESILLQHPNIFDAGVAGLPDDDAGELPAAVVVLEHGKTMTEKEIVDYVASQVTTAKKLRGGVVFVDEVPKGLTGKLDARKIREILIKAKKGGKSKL
# How it was run: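 Inhibition of purified Photinus luciferase is measured by luminescence. Substrate levels (D-luciferin, ATP) sit at their KM values. Each compound is tested in a concentration series.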
# [2] = qHTS assay to identify small molecule agonists of the constitutive androstane receptor (CAR) signaling pathway - cell viability counter screen (AID 1224836); note: nearly all actives have a fitted effect of over 45% in size
# How it was run: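 Compound titrations (15 concentrations) went onto HepG2-CYP2B6-hCAR cells 4 h after seeding, alongside PK11195 at a final 0.75 uM; a 23 h, 37 C/5% CO2 incubation preceded CellTiter-Fluor viability measurement.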
# [3] = qHTS assay to identify small molecule antagonists of the constitutive androstane receptor (CAR) signaling pathway - cell viability counter screen (AID 1224837); note: nearly all actives have a fitted effect of over 45% in size
# How it was run: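 To flag cytotoxic false antagonists, HepG2 hCAR/CYP2B6-2.2kb cells were treated 23 hr with 15-concentration compound series and 50 nM CITCO at 37 C/5% CO2; CellTiter-Fluor fluorescence was the measured end point.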
# [4] = target: Nuclear receptor subfamily 1 group I member 3 (Homo sapiens) (UniProt Q14994); assay: qHTS assay to identify small molecule antagonists of the constitutive androstane receptor (CAR) signaling pathway (AID 1224838);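 note: HepG2 cells stably expressing hCAR with CYP2B6 luciferase reporter stimulated by CITCO; nearly all actives have a fitted effect of over 40% in size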
# Nuclear receptor subfamily 1 group I member 3 (Homo sapiens), sequence (Q14994 whole entry, looked up): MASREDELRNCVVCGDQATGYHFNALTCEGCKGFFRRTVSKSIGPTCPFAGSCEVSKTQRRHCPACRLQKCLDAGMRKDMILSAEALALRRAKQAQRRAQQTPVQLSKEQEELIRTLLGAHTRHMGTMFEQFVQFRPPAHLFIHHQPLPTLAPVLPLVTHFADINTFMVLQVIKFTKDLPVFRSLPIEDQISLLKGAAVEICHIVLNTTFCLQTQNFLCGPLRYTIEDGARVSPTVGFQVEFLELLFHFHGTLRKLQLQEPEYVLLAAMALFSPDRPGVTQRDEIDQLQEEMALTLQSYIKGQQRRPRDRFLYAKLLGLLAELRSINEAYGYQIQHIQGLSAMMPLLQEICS
# How it was run: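 Human hepatoma HepG2 cells expressing hCAR and a CYP2B6 promoter (2.2 kb) luciferase construct; compound titration (15 points) with 50 nM CITCO final, 24 h at 37 C/5% CO2; luminescence via ONE-Glo after 30 min at room temperature.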
# [5] = target: Nuclear receptor subfamily 1 group I member 3 (Homo sapiens) (UniProt Q14994); assay: qHTS assay to identify small molecule agonists of the constitutive androstane receptor (CAR) signaling pathway (AID 1224839); note: nearly all actives have a fitted effect of over 15% in size; note: potency is the fitted concentration of half-maximal effect;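 for activation: HepG2 cells stably carrying human CAR and a CYP2B6 luciferase reporter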
# How it was run: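 In this screen, CAR-driven CYP2B6 promoter activity is measured by luminescence in HepG2-CYP2B6-hCAR cells after 24 h with test compounds and 0.75 uM PK11195 (final concentration).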
# [6] = qHTS assay to identify small molecule antagonists of the estrogen related receptor signaling pathway with the pleiotropic PPARgamma coactivator (PGC) from Tox21 10K library - cell viability counter screen (AID 1224840; active = well fitted cell-killing curve with a large enough effect in the repeat runs, not every such curve was filed as active; note: nearly all actives have a fitted effect of over 40% in size)
# How it was run: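 Seeded PGC/ERR cells (2,000/well, 6 h, 37 C/5% CO2) get compound by pin tool; 17.5 h incubation at 37 C; CellTiter-Fluor added, 30 min, fluorescence measured.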
# [7] = qHTS assay to identify small molecule antagonists of the estrogen related receptor signaling pathway with the pleiotropic PPARgamma coactivator (PGC) from Tox21 10K library (AID 1224841; call rule not given here; note: actives are mostly falling curves and most rising ones were filed inactive; nearly all actives have a fitted effect of over 50% in size; note: potency is the fitted concentration of half-maximal effect)
# How it was run: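 Test chemicals dissolved in DMSO were applied to pre-incubated (6 h) PGC/ERR cells at 2,000 cells/well for an 18 h, 37 C treatment; reporter luminescence was then read using One-Glo.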
# [8] = qHTS assay to identify small molecule agonists of the estrogen related receptor signaling pathway with the pleiotropic PPARgamma coactivator (PGC) from Tox21 10K library (AID 1224842); note: nearly all actives have a fitted effect of over 15% in size
# How it was run: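 Luminescence from One-Glo (30 min, room temperature) measured after PGC/ERR cells had 18 h at 37 C with pinned compound (23 nL in DMSO). Cells had been seeded at 2,000 per well and pre-incubated 6 h.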
# [9] = target: Thyrotropin receptor (Homo sapiens) (UniProt P16473); assay: qHTS assay to identify small molecule agonists of the thyroid stimulating hormone receptor (TSHR) signaling pathway (AID 1224843; calls by dose curve; note: nearly all actives have a fitted effect of over 45% in size)
# Thyrotropin receptor (Homo sapiens), sequence (P16473 whole entry, looked up): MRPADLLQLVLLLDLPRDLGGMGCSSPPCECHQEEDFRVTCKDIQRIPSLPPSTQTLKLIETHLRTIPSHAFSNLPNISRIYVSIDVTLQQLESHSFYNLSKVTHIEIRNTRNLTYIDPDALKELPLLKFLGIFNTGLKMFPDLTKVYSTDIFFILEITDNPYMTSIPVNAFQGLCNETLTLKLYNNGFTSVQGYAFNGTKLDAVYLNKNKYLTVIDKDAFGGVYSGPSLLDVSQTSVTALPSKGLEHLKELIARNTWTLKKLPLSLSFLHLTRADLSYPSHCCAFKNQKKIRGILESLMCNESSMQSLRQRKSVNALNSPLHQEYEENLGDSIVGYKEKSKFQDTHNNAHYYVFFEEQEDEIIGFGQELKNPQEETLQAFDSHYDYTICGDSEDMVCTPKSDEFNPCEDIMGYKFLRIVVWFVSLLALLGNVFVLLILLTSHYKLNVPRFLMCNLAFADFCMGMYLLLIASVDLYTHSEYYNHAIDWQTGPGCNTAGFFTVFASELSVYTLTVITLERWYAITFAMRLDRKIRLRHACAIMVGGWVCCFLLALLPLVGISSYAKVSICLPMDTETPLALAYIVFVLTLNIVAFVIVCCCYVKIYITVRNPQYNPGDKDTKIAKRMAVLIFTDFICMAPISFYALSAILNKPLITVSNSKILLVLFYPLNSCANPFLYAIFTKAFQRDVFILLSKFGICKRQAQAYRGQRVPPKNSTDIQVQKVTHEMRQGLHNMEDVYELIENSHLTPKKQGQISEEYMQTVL
# How it was run: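 A cell-based cAMP HTRF format was run in TSHR-transfected HEK293 cells, 800 per well. Treatment: 30 min, room temperature. Detection: 1 h with labelled cAMP and anti-cAMP cryptate. Concentration-response over 15 points, three replicates.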
# [10] = qHTS assay to identify small molecule agonists of the hypoxia (HIF-1) signaling pathway - cell viability counter screen (AID 1224844; calls by dose curve; note: nearly all actives have a fitted effect of over 50% in size; note: potency is the fitted concentration of half-maximal effect)
# How it was run: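 HRE-bla ME-180; 0.5% dFBS; cpd 17 h, 37C, 5% CO2; CellTiter-Glo lum., 30 min RT, post-FRET read, same wells.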
# [11] = qHTS assay to identify small molecule agonists of H2AX (AID 1224845; active = well fitted activation curve with a large enough effect in the signal ratio in the repeat runs, not every such curve was filed as active; the % refers to the signal ratio)
# How it was run: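 Phospho-H2AX Ser139 measured by HTRF (ex 320 nm; em 665 and 620 nm) after 24 hr antibody incubation. Compounds, 15 concentrations, 0.76% DMSO, were applied to CHO-K1 cells for 3hr at 37C before lysis.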
# [12] = qHTS assay to identify small molecule agonists of the hypoxia (HIF-1) signaling pathway (AID 1224846; active = well fitted activation curve with a large enough effect in the signal ratio in the repeat runs, not every such curve was filed as active; the % refers to the signal ratio)
# How it was run: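 Reporter induction in HRE-bla ME-180 cells is taken as agonism: cells sit 5 hrs after plating, receive compounds or DMSO only, incubate 17 hrs at 37C under 5% CO2, and are loaded with CCF4-AM for beta-lactamase FRET measurement.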
# [13] = qHTS assay to identify small molecule agonists of H2AX - cell viability counter screen (AID 1224847; calls by dose curve; note: top concentration of the series differs between compounds; nearly all actives have a fitted effect of over 30% in size)
# How it was run: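 Read-out: CellTiter-Glo luminescence, 30 min RT. Cells: wild-type CHO-K1, 1000/well, 10% FBS, plated overnight at 37C. Treatment: 15 concentrations, 3 hr, 37C, 0.76% DMSO.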
# [14] = qHTS assay to identify small molecule antagonists of the estrogen related receptor (ERR) signaling pathway from Tox21 library (AID 1224848); note: nearly all actives have a fitted effect of over 50% in size; note: potency is the fitted concentration of half-maximal effect
# How it was run: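 ERR cell line, 2,000 cells/well. 6 h settle, then compound (DMSO) added; 18 h at 37 C; ONE-Glo luminescence after 30 min RT.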
# [15] = qHTS assay to identify small molecule agonists of the estrogen related receptor (ERR) signaling pathway from Tox21 library (AID 1224849; calls by dose curve; note: nearly all actives have a fitted effect of over 15% in size); conditions: ERR reporter cell line, ONE-Glo luciferase, 18 h
# How it was run: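 Tox21 compounds tested for ERR agonism in an NTP reporter cell line: 18 h treatment at 37 C, then ONE-Glo luminescence.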
# [16] = qHTS RealTime-Glo MT Cell Viability Assay in HepG2 cells - 24 hour (AID 1224867); note: nearly all actives have a fitted effect of over 50% in size
# How it was run: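 HepG2 suspension premixed with RealTime-Glo reagents is plated at 600 cells per well and left 5 h at 37 C/5% CO2. Compounds in DMSO then go in, and bioluminescence reflecting viable cell number is recorded over 40 h.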
# [17] = A CellTox Green Cytotoxicity Assay to monitor cytotoxicity in HEK293 cells - 0 hour (AID 1224869); note: nearly all actives have a fitted effect of over 50% in size; note: potency is the fitted concentration of half-maximal effect
# How it was run: (§1)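 Tox21 screen in HEK293: membrane-impermeant cyanine dye fluoresces on binding dead-cell DNA; compound pinned 5 h post-seeding, plates held at 37 C, signal read repeatedly through 40 h.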
# [18] = qHTS RealTime-Glo MT Cell Viability Assay in HepG2 cells - 40 hour (AID 1224870); note: nearly all actives have a fitted effect of over 50% in size
# How it was run: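 Real-time viability: cells seeded at 600 per well together with NanoLuc and cell-permeant prosubstrate, compounds added after 5 h incubation. Luminescence tracked at 0, 8, 16, 24, 32 and 40 h of exposure.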
# [19] = A CellTox Green Cytotoxicity Assay to monitor cytotoxicity in HEK293 cells - 40 hour (AID 1224871); note: nearly all actives have a fitted effect of over 45% in size; note: potency is the fitted concentration of half-maximal effect
# How it was run: as §1
# [20] = qHTS RealTime-Glo MT Cell Viability Assay in HEK293 cells - 32 hour (AID 1224868); note: nearly all actives have a fitted effect of over 50% in size; note: potency is the fitted concentration of half-maximal effect; for activity change, negative = cytotoxic: top concentration of the series differs between compounds
# How it was run: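 Reads taken at 0, 8, 16, 24, 32 and 40 h from the same wells. HEK293 cells (600/well) carried RealTime-Glo reagents from seeding, with compound added after a 5 h settle at 37 C.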
smiles,measurement,setting,value
CC(C)Cn1cnc2c(N)nc3ccccc3c21,"activity change, negative = inhibition",[1],5.54% [at 23.6 µM] (inactive)
same,"viability change, negative = cytotoxic",[2],-20.4% [at 19 µM] (inactive)
same,"activity change, negative = cytotoxicity",[3],-10.6% [at 19 µM] (inactive)
same,"activity, negative = inhibition",[4],27.4% [at 19 µM] (inactive)
same,activation,[5],6.88% [at 19 µM] (inactive)
same,"viability change, negative = cytotoxic",[6],16.3% [at 19 µM] (inactive)
same,"activity, negative = inhibition",[7],23.8% [at 19 µM] (inactive)
same,activation,[8],6.35% [at 19 µM] (inactive)
same,activation,[9],14.2% [at 19 µM] (inactive)
same,"activity change, negative = cytotoxicity",[10],18.6% [at 15.8 µM] (inactive)
same,activation (H2AX phosphorylation),[11],-2.05% [at 31.6 µM] (inactive)
same,activation,[12],0.447% [at 15.8 µM] (inactive)
same,"activity change, negative = cytotoxicity",[13],1.2% [at 31.6 µM] (inactive)
same,"activity, negative = inhibition",[14],-22% [at 19 µM] (inactive)
same,"activity change, positive = activation",[15]; at 19 µM (top of the series),-11.2% (inactive)
same,"activity change, negative = cytotoxicity",[16],0.631% [at 15.8 µM] (inactive)
same,cytotoxicity,[17],4.66% [at 15.8 µM] (inactive)
same,"activity change, negative = cytotoxic",[18],1.75% [at 15.8 µM] (inactive)
same,cytotoxicity increase,[19],1.7% [at 15.8 µM] (inactive)
O=C1CCCCCCCCCCCCCCCO1,Potency,[1],inactive
same,Potency,[2],inactive
same,Potency,[3],inactive
same,Potency,[4],inactive
same,Potency,[5],inactive
same,Potency,[6],inactive
same,Potency,[7],inactive
same,Potency,[9],inactive
same,Potency,[10],inactive
same,Potency,[12],inactive
same,Potency,[14],inactive
same,"activity change, positive = activation",[15]; at 92.4 µM (top of the series),-5.05% (inactive)
same,Potency,[16],inactive
same,Potency,[20],inactive
same,Potency,[17],24.5 µM (active)
same,Potency,[18],inactive
Cc1cccc2cccnc12,Potency,[1],inactive
same,Potency,[2],inactive
same,Potency,[3],inactive
same,Potency,[4],inactive
same,Potency,[5],inactive
same,Potency,[6],inactive
same,Potency,[7],inactive
same,Potency,[9],inactive
same,Potency,[10],inactive
same,Potency,[11],inactive
same,Potency,[12],inactive
same,Potency,[13],inactive
same,Potency,[14],inactive
same,"activity change, positive = activation",[15]; at 92.4 µM (top of the series),0.0767% (inactive)
same,Potency,[16],inactive
same,Potency,[20],inactive
same,Potency,[18],inactive
same,Potency,[19],inactive
C=C(C)C(=O)OCCCCCCCCCC,Potency,[1],inactive
same,Potency,[2],inactive
same,Potency,[3],inactive
same,Potency,[4],inactive
same,Potency,[5],inactive
same,Potency,[6],inactive
same,Potency,[7],inactive
same,Potency,[8],inactive
same,Potency,[9],inactive
same,Potency,[10],inactive
same,Potency,[12],inactive
same,Potency,[13],inactive
same,Potency,[14],inactive
same,"activity change, positive = activation",[15]; at 92.4 µM (top of the series),2.01% (inactive)
same,Potency,[16],inactive
same,Potency,[18],inactive
O=C(O)c1cc(=O)c2ccccc2o1,Potency,[1],inactive
same,Potency,[2],inactive
same,Potency,[3],inactive
same,Potency,[4],inactive
same,Potency,[5],inactive
same,Potency,[6],inactive
same,Potency,[7],inactive
same,Potency,[9],inactive
same,Potency,[10],inactive
same,Potency,[11],inactive
same,Potency,[12],inactive
same,Potency,[13],inactive
same,Potency,[14],inactive
same,"activity change, positive = activation",[15]; at 42.5 µM (top of the series),-3.87% (inactive)
same,Potency,[16],inactive
same,Potency,[20],inactive
same,Potency,[17],inactive
same,Potency,[18],inactive
same,Potency,[19],inactive
CCCCCCCC/C=C\CCCCCCCCN,Potency,[1],inactive
same,Potency,[2],inactive
same,Potency,[3],inactive
same,Potency,[4],inactive
same,Potency,[5],inactive
same,Potency,[6],inactive
same,Potency,[7],inactive
same,Potency,[9],inactive
same,Potency,[10],inactive
same,Potency,[11],inactive
same,Potency,[12],inactive
same,Potency,[13],inactive
same,Potency,[14],inactive
same,"activity change, positive = activation",[15]; at 42.5 µM (top of the series),-2.95% (inactive)
same,Potency,[20],23.9 µM (active)
same,Potency,[17],inactive
same,Potency,[19],23.9 µM (active)
C=C(CC)C(=O)c1ccc(OCC(=O)O)c(Cl)c1Cl,Potency,[1],79.1 µM (active) and inactive
same,Potency,[2],inactive
same,Potency,[3],inactive
same,Potency,[4],inactive
same,Potency,[5],3.35 µM (active)
same,Potency,[6],inactive
same,Potency,[7],30.4 µM (active) and 29.8 µM (active)
same,Potency,[8],inactive
same,Potency,[9],inactive
same,Potency,[10],19.4 µM (active) and 21.3 µM (active)
same,Potency,[11],inactive
same,Potency,[14],68.1 µM (active)
same,"activity change, positive = activation",[15]; at 42.5 µM (top of the series),-17.8% (inactive)
same,"activity change, positive = activation",[15]; at 92.4 µM (top of the series),-55% (inactive)
same,Potency,[16],inactive
same,Potency,[20],inactive
same,Potency,[17],inactive
same,Potency,[18],inactive
same,Potency,[19],inactive
